From PubChem BioAssay AID1727 (National Center for Advancing Translational Sciences (NCATS), 2009)
Values without a mark were called inactive. The call rests on the fitted dose curve; in most records, active means well fitted curve in the direction sought with a large enough effect; inactive means no such curve, though single readings can be large or run the other way.

The molecules below were run against Epidermal growth factor receptor (Homo sapiens) (UniProt P00533) (assay: Assay for Inhibitors of the ERK Signaling Pathway using a Homogeneous Screening Assay: EGFR L858R Kinase Inhibition). Details: EGFR L858R kinase biochemical inhibition assay; series mostly up to 65.8 µM; activity, negative = inhibition: at the top concentration.
Sequence of Epidermal growth factor receptor (Homo sapiens) (P00533 whole entry L858R, looked up): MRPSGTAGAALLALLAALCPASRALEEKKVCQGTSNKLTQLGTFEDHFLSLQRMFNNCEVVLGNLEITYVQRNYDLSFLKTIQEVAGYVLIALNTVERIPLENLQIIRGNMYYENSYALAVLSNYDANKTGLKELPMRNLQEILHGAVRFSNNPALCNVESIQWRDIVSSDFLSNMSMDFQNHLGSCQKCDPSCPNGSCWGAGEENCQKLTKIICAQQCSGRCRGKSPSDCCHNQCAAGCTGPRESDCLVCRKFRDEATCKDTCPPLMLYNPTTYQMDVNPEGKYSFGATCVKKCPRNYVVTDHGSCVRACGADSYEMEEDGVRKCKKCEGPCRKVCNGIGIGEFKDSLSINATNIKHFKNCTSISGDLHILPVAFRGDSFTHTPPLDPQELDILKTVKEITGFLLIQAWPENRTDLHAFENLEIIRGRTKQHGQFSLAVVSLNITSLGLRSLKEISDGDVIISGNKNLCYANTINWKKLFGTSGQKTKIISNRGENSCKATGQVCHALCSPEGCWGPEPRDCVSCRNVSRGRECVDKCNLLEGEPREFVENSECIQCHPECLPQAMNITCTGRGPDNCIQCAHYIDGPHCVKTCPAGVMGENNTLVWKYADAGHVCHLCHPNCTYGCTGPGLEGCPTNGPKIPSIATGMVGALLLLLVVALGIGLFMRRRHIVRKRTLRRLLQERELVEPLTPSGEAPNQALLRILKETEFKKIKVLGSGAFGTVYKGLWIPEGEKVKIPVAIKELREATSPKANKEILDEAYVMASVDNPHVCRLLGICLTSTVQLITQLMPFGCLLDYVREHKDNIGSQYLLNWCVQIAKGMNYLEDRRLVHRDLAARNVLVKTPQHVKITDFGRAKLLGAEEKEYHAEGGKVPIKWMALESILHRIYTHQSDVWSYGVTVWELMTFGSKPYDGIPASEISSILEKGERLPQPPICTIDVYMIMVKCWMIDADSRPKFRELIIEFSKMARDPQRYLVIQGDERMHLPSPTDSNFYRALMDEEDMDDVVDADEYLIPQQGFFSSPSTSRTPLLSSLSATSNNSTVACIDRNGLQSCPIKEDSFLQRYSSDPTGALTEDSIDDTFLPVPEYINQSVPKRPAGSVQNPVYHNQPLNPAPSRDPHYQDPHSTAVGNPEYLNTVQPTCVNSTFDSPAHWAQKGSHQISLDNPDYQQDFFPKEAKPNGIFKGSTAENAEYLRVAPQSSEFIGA
Description: qHTS Assay for Inhibitors of the ERK Signaling Pathway using a Homogeneous Screening Assay
NIH Chemical Genomics Center [NCGC]
NIH Molecular Libraries Screening Centers Network [MLSCN]
Assay Submitter (PI): Dr. Wei Zheng, NCGC/NIH
The Ras/extracellular-signal-regulated kinase (ERK) mitogen activated protein (MAP) kinase signaling pathway (ERK1/2 cascade) plays is a key role in transmitting signals from the cell surface to the nucleus (Nishida and Gotoh 1993; Chang and Karin, 2001). The cascade is initiated by the small G-protein Ras, which recruits Raf […], where activation occurs. Alternatively, this pathway can be activated by elevating intracellular cAMP.
Activation of the ERK pathway is essential in increased cell division and cell survival. Sustained and constitutive activation of the ERK pathway, however, has been linked to uncontrolled cell proliferation, increased cell survival, and tumor progression. Thus, the ERK has been as an attractive target for cancer chemotherapy in the past few years (Sebolt-Leopold and Herrera, 2004). Given its physiological and pathological importance, assessment of ERK phosphorylation has been broadly performed in both basic research and drug discovery. Most assays for the measurement of ERK phosphorylation use the antibody-based detection methods, such as western blot and ELISA. These assays require multiple reagent additions with cell wash steps and are not suitable for high-throughput screening.
The current cell-based ERK phosphorylation assay was performed using AlphaScreen platform. AlphaScreen is a two bead-based proximity-dependent chemical energy transfer luminescent assay platform. The assay reagents (ERK SureFire(TM) kit) were supplied from TGR BioSciences (Australia). […]
The HTRF kinase assay (components supplied as kit by Cisbio) was chosen for the EGFR and EGFR mutant enzyme assays that applied the time resolved fluorescence resonance energy transfer (TR-FRET) principle. […]

Q: Which “activity, negative = inhibition” value does the source give for `Cc1nc2c(=O)n(C)c(=O)nc-2n(C)n1` here?
A: 11.6%

Q: With `CN1CCN(c2cccc3c2C(=O)c2ccccc2C3=O)CC1` as the molecule, how does the “activity, negative = inhibition” value read?
A: 8.93%

Q: With `CCn1nc(-c2ccccc2)nc2c(=O)n(C)c(=O)nc1-2` as the molecule, how does the “activity, negative = inhibition” value read?
A: -0.966% [at 21.9 µM]
